Source: PubChem (The Scripps Research Institute Molecular Screening Center)
Rows were chosen to be rich in hits. Some 3.5% of all compounds tested hit in one or more screens of this group.
TEAD-YAP block: TEAD-YAP interaction inhibition, primary screen, TEAD-YAP interaction inhibitor project, luminescence, HEK-TIYL cells; actives 1.4% (n = 640,000); inhibition, % at 9.12 µM; TEAD-Gal4/YAP UAS-luciferase luminescence; in the data active means inhibition above about 32%;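 further: 0% = median of test compound wells and 100% = reference inhibitor wells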
FBW7 activator: FBW7 E3 ligase activators, primary screen, biochemical, AlphaScreen, human; F-box/WD repeat-containing protein 7 (Homo sapiens), Q969H0; AlphaScreen FBW7–phospho-cyclin E peptide binding, activator screen; normalized activity (activation), % at 26.1 µM; actives 0.13% (n = 650,000); AID 1259310, 2017; in the data active means normalized activity above about 1.9%;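 further: purified mutant Fbw7 with reduced substrate affinity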
MITF inh: MITF inhibitors, primary screen, biochemical, AlphaScreen, human; Microphthalmia-associated transcription factor (Homo sapiens), O75030; AlphaScreen MITF homodimerization, bead proximity signal; inhibition, % at 2.6 µM; actives 0.91% (n = 650,000); AID 1259374, 2018; in the data active means inhibition above about 50%;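 further: 0% = vehicle wells with protein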
GPR151 activ: activators of human GPR151, primary screen, cell-based, PathHunter beta-arrestin, luminescence; activation, % at 11.2 µM; actives 1% (n = 650,000); AID 1508602, 2020; PathHunter beta-arrestin GPR151 cells; in the data active means activation above about 4.9%;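 further: 0% = median of compound wells and 100% = cells with positive control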
GPR151 conf act: GPR151 activators, triplicate retest, confirmation, cell-based, PathHunter beta-arrestin, luminescence; GPR151 PathHunter beta-arrestin cells, 90 min; % of EA-reagent control over plate median; activation, % at 11.2 µM; shares compounds with GPR151 activ; AID 1508609, 2020; 6,700 tested, under 10 active;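 active means mean percent activation across replicates above the confirmation screen cutoff of 4.91%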
GPR119 counter: GPR119 activators in beta-arrestin cells, counter-screen for GPR151 activator project, cell-based, PathHunter beta-arrestin, luminescence, triplicate | shares compounds with GPR151 activ | 90 min; 0 = compound-well median, 100 = enzyme-acceptor control | activation, % at 11.2 µM | actives 0.3% (n = 6,700) | AID 1508611, 2020;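 active means mean percent activation in the counterscreen above 29.09%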;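 further: counterscreen on off-target GPR119 to flag nonselective hits from the GPR151 activator screen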
Target sequence (Q8TDV5 whole entry, looked up): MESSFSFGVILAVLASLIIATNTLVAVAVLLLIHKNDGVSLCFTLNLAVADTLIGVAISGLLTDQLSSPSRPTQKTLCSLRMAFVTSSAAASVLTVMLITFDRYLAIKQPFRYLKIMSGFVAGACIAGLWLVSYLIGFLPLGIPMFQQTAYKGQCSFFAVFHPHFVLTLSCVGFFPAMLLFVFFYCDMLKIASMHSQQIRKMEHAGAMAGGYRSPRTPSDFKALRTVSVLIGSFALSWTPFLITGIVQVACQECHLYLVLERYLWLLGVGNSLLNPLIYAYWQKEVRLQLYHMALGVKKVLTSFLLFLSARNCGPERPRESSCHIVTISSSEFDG
* hit, by the source's call; nt = not tested or not shown; ! = not active in a repeat.

SMILES | TEAD-YAP block | FBW7 activator | MITF inh | GPR151 activ | GPR151 conf act | GPR119 counter
Cc1nnc(SCC(=O)N2CCCC2)s1 | -1.9 | 0.0 | 1.9 | -2.5 | nt | nt
Cc1ccn(CCC(=O)NCC2Cc3cc(-c4cnccn4)cc(Cl)c3O2)n1 (configuration not stated) | -0.7 | -0.1 | -9.5 | 11.7* | 1.5 | 15.9
Cc1cccn2c(CNCCc3ccccn3)c(C(=O)N3CCOCC3)nc12 | -5.7 | -0.2 | -9.0 | 5.9* | 0.0 | 3.2
CN1CCC(=C2c3ccccc3C=Cc3ccccc32)CC1 | -10.8 | -0.1 | -15.1 | 5.3*! | 0.2 | -5.8
CCCCCCOc1ccccc1/C=C1/N=C(c2ccc(Cl)cc2)OC1=O | 3.4 | 0.1 | 7.8 | 0.0 | nt | nt
CSCCC(NC(=O)C1CCC(C)CC1)C(=O)NCc1ccccn1 (configuration not stated) | 2.3 | -0.2 | 2.7 | 5.0* | -0.7 | 6.5
O=C(C1CCN(S(=O)(=O)c2ccccc2)CC1)N1CCCC2CCCCC21 (configuration not stated) | 3.7 | -0.1 | 11.3 | 6.2* | 0.8 | 5.3
COc1ccc(NC(=O)C2C3CCC(C3=C(C)C)C2C(=O)O)cc1 (configuration not stated) | -5.0 | -0.1 | -5.5 | 5.5* | 1.8 | 20.6
O=C(CSc1ccc2nnc(-c3cccnc3)n2n1)N1CCCCC1CCn1ccnc1 (configuration not stated) | -0.4 | 0.7 | 30.8 | 7.7* | 0.7 | 2.2
Cc1noc(C)c1COC(=O)CCc1ccc(S(=O)(=O)N2CCCCC2)cc1 | 5.4 | 0.1 | 5.6 | 5.0* | -0.2 | -5.7
CSc1ccccc1NC(=O)CN(C)CC(=O)Nc1ccc(C(N)=O)cc1 | -3.6 | 0.1 | 14.3 | 0.7 | nt | nt
Brc1ccc(-c2c[n+]3c(n2Cc2ccccc2)SCCC3)cc1 | -27.2 | 0.0 | 9.1 | -0.3 | nt | nt
COc1ccc(NC(=O)c2cc3cc(Cl)ccc3oc2=O)cc1 | -3.9 | 0.0 | -2.1 | 6.3* | 0.1 | 14.8
O=C(NCCO)/C(=C\c1cccc([N+](=O)[O-])c1)NC(=O)c1ccccc1 | 2.6 | -0.1 | 17.0 | 11.5* | -1.3 | -10.0
COc1ccc(-c2nc(NC(=O)c3ccc(OC)c(Br)c3)sc2-c2ccc(OC)cc2)cc1 | 6.6 | -0.1 | -2.3 | -0.5 | nt | nt
CCOC(=O)C1=C(C)OC(N)=C(C#N)C1c1ccccc1C(F)(F)F (configuration not stated) | -0.3 | -0.1 | 3.1 | 7.1* | 0.1 | -4.7
CCOC(=O)C1(Cc2ccc(Cl)cc2)CCN(CCC(C)O)CC1 (configuration not stated) | 6.3 | 0.4 | 15.0 | 5.0* | -0.4 | -11.4
CCOC(=O)N1CCC(=NNc2ccc(S(=O)(=O)N(CC)CC)cc2[N+](=O)[O-])CC1 | 0.6 | -0.1 | 5.8 | 0.1 | nt | nt
Cc1ccc(C(=O)c2coc3ccc(C)cc3c2=O)cc1 | -55.2 | -0.2 | -3.2 | 0.4 | nt | nt
c1ccc2c(c1)CCN(CCCNc1nc3ccccc3n3nnnc13)C2 | -8.6 | -0.1 | 0.9 | 6.7* | -0.3 | -6.8
CC(=O)NC(=S)Nc1ccc(S(N)(=O)=O)cc1 | -7.4 | 0.1 | 0.0 | 5.5* | 0.5 | 1.6
COCCCNCCCOc1c(C)cccc1C(C)(C)C | 1.9 | -0.1 | 34.2 | -0.5 | nt | nt
CSc1ccccc1N1C(=O)CN(CC2CC2)CC1C (configuration not stated) | -7.7 | -0.1 | -1.1 | -1.0 | nt | nt
O=C(NCCc1ccc(Cl)cc1)C(=O)NCc1ccccc1 | 5.4 | 0.4 | 9.4 | 7.4* | 0.0 | 16.5
